High-throughput results from PubChem BioAssay.
IL-1B inflam inh – inflammasome signaling inhibition, IL-1 beta readout; 4.7% of 360,000 active; AID 743279; activity change, % at 57.5 µM; THP-1 LPS/ATP IL-1B secretion, AlphaLISA, 16 h; hits give low values; in the data active = activity change below about -50%; inconclusive = mostly about -30% to -49%
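THP-1 cells pretreated 1 hr with compounds (up to 57.5 uM final), then stimulated with LPS (250 ng/mL final) plus ATP (1.25 mM final); secreted IL-1B measured by AlphaLISA after 16 hr, decreased signal indicating inhibition.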
HT1080 IDH1KD tx – toxicity to HT-1080 IDH1 knockdown cells (counter line) | 2% of 360,000 active | AID 686971 | Potency, µM (highest dose often 46.1 µM), inactives show at the highest dose activity, negative = toxicity, most hits filed as cytotoxic | HT-1080 IDH1 knockdown viability, ATP luminescence, 48 h;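 also: potency is read from the fitted curve at half-maximal effect; 0% = DMSO wells and -100% = cell-free medium wells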
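IDH1KD HT-1080 cells, 750/well, RPMI + 5% FBS; compound pinned after 2 h settling; 48 h, 37 °C; CellTiter-Glo luminescence; % activity normalised to DMSO and no-cell wells; curves fitted, classed by r2 and efficacy.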
KB-V1 cytotox – kills drug-selected multidrug resistant KB-V1 cells | Potency, µM (titrated, usually from 46.1 µM), hits mostly cytotoxic | AID 1347076 | 3.4% of 400,000 active | KB-V1 MDR cells viability, CellTiter-Glo, 72 h; also: potency is read from the fitted curve at half-maximal effect; nearly all actives have a fitted effect of over 60% in size
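Cytotoxicity toward P-gp-expressing KB-V1 cells was determined as loss of CellTiter-Glo luminescence after 72 h at 37 degrees C. Compounds were tested in quantitative HTS format across a concentration range, with curves fitted to normalized data.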
HT1080NT lethal – kills 2HG-producing HT-1080-NT fibrosarcoma cells | HT-1080-NT fibrosarcoma viability, CellTiter-Glo ATP luminescence, 48 h | Potency, µM (titrated, usually from 46.1 µM), inactives show at the highest dose activity, negative = less viability, most hits filed as cytotoxic | 1.6% of 360,000 active;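 also: NT is the 2HG producing partner of a matched IDH1 knockdown line; potency is read from the fitted curve at half-maximal effect; 0% = DMSO-treated cells and -100% = media-only wells without cells; nearly all actives have a fitted effect of over 55% in size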
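A 48-hour cytotoxicity screen used HT-1080-NT cells plated 2 hours before compound delivery. ATP-based CellTiter-Glo luminescence measured viability, normalized to DMSO and no-cell controls.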
KB-3-1 cytotox – kills parental KB-3-1 adenocarcinoma cells | KB-3-1 viability, CellTiter-Glo ATP luminescence, 72 h | Potency, µM (series often up to 46.1 µM), hits mostly cytotoxic | 1.4% of 400,000 active | AID 1347075; also: potency is read from the fitted curve at half-maximal effect; nearly all actives have a fitted effect of over 60% in size
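Cytotoxicity in the drug-sensitive parental line KB-3-1 was scored as loss of CellTiter-Glo luminescence following 72 h incubation with compound. Values come from curve fitting of normalized concentration-response data.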
Numbers without * were called inactive; i = inactive; u = inconclusive; x = not tested or not shown. Compounds with a hit are over-represented: about 8.8% of the library has one in this group of screens. Unless noted, calls follow the shape of the dose curve; as a rule, active = well fitted curve in the direction sought with a large enough effect; inconclusive = small, poorly fitted or top-dose-only effect, or another doubt; inactive = no such curve, though single readings can be large; an effect the other way counts as inactive or inconclusive. Unless noted, % is scaled to controls: 0 for no effect and ±100 for the full control effect.

SMILES	IL-1B inflam inh	HT1080 IDH1KD tx	KB-V1 cytotox	HT1080NT lethal	KB-3-1 cytotox
Cc1ccc(NC2=NC3(CCCCC3)N=C(N)N2)c(C)c1	u	11µM*	i	u	7.3µM*
O=C(NCCN1CCCC1)c1cccc(Cl)c1	42	18%	i	u	i
COC(=O)C1NN=C(C(=O)c2ccccc2)C1c1ccccc1 (configuration not stated)	-3	-7%	15µM*	0%	i
O=S(=O)(NC1CC1)c1ccc(S(=O)(=O)N2CCCC(c3nc(-c4cccnc4)no3)C2)cc1 (configuration not stated)	-1	2%	8.2µM*	-1%	i
O=C(CCl)N1CCN(C(=O)C2COc3ccccc3O2)CC1 (configuration not stated)	-95*	23µM*	u	u	u
O=S1(=O)CCOC[C@H](c2ccccc2)N1Cc1ccc(Cl)c(Cl)c1	x	x	i	x	u
S=c1[nH]nc(-c2ccc3ccccc3n2)n1-c1cc(Cl)cc(Cl)c1	-4	9%	16µM*	1%	i
CCOc1ccc(Nc2cc(C)nc(-n3nc(C)cc3C)n2)cc1	12	0.41µM*	u	u	0.41µM*
COc1ccc(NC(=O)Cc2ccc(Cl)cc2)cc1NC(=O)c1ccco1	-56*	-23%	7.3µM*	u	i
Cn1nc([N+](=O)[O-])nc1Oc1ccc(C(C)(C)C)cc1	-22	18%	15µM*	5%	i
C=CCc1cc(C)ccc1OCC(O)CN1CCN(c2ccccc2)CC1 (configuration not stated)	0	u	i	-29%	i
O=C(NCC1CCCCC1)C1CCN(C(=O)NC2CCCCC2)CC1	18	0%	16µM*	-1%	i
COc1ccc2c(c1)CCCN2C(N)=Nc1ccc(Cl)cc1	-63*	u	i	-23%	i
COc1ccc(NC(=O)NC2COc3ccccc3C2)cc1Cl (configuration not stated)	x	x	u	x	i
CC(=O)c1ccc(OCCCC(=O)Nc2ccc(C)c(S(=O)(=O)N3CCCCC3)c2)cc1	-25	-10%	u	u	i
O=c1cc(-c2ccccc2)[nH]n1-c1ccc([N+](=O)[O-])cc1	-64*	13µM*	u	u	u
c1ccc(CSc2nc3ccccc3[nH]2)cc1	-1	-17%	i	2%	i
COc1ccc(OC)c(CNC(=O)c2cnc3c(C)cccn3c2=O)c1	x	x	i	x	i
CC1(C)CC2CC(C)(CN2C(=O)COC(=O)c2cncc(Br)c2)C1 (configuration not stated)	1	1%	u	-1%	i
CCOc1ncccc1C(=O)NCc1ccc(OC)cc1	8	8.9µM*	13µM*	u	15µM*
O=C(CCS(=O)(=O)CCN1CCOCC1)NCNC(=O)CCS(=O)(=O)CCN1CCOCC1	0	6%	i	17%	i
Cc1cc(C)cc(C(=O)OCC(=O)NCc2ccco2)c1	13	-26%	u	0%	u
CCOc1ccc(CNC(=O)c2ccc3c(c2)c(C)c(C)n3Cc2ccc(Cl)cc2)cc1	x	x	i	x	i
